An excerpt weighted towards active compounds, which were near 3.4% of everything screened.
AmpC no deterg = qHTS Inhibitors of AmpC Beta-Lactamase (assay without detergent); Potency, µM (series often up to 57.1 µM), actives largely listed as inhibitors; AmpC nitrocefin hydrolysis, absorbance 480 nm, 0.0001% Triton; P00811; hit rate 0.52% among 330,000; AID 485341, 2010; note: nearly all actives have a fitted effect of over 20% in size
Target sequence (P00811 whole entry, looked up): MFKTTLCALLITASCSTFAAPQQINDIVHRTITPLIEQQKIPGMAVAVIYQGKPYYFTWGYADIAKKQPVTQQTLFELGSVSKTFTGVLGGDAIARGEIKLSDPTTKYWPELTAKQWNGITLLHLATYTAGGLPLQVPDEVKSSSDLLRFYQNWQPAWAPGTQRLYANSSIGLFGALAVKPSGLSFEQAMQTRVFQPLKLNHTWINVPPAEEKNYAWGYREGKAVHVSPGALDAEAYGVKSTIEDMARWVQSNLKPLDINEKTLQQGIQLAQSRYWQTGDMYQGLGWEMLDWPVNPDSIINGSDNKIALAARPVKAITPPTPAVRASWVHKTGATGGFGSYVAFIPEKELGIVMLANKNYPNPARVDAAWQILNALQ
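20 mM phosphate pH 7.0 + 0.01% (detergent screen) or 0.0001% Triton X-100; 5.3 nM AmpC reagent; cpd preinc 15 min RT; nitrocefin (800 uM stock) to start; A480 q20 s × 4 min; Activity was normalised to no-enzyme and no-compound control wells.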
RE007 growth inh = qHTS Assay for Inhibitors of the HIV-1 protein Vpr. Potency, µM (titrated, usually from 92.2 µM), most hits filed as inhibitors. hit rate 0.21% among 360,000. S. pombe RE007 Vpr strain, BacTiter-Glo ATP luminescence, 24 h; active = well fitted falling curve with a large enough effect; inconclusive = small, poorly fitted or top-dose-only effect; inactive = no such curve, though single readings can be large or run the other way; note: nearly all actives have a fitted effect of over 50% in size
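Fission yeast strain RE007, carrying one chromosomally integrated HIV-1 vpr copy, was seeded at OD 0.01 in PMG+AL medium with 23 nL pinned compound. After 24 h at 30 °C and 99% humidity, viability was read by BacTiter-Glo luminescence.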
AmpC inh detg = qHTS Inhibitors of AmpC Beta-Lactamase (assay with detergent); AmpC hydrolysis of nitrocefin, absorbance 480 nm, 0.01% Triton; Potency, µM (top dose mostly 114 µM), most hits filed as inhibitors; P00811; hit rate 0.041% among 370,000; note: nearly all actives have a fitted effect of over 25% in size
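AmpC (5.3 nM in the dispensed reagent) in 20 mM phosphate pH 7.0 with 0.01% (detergent screen) or 0.0001% Triton X-100 was preincubated with compounds for 15 min at room temperature. Nitrocefin was then added from an 800 uM solution, and hydrolysis was followed at 480 nm.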
Sm TGR block = qHTS Assay for the Inhibitors of Schistosoma Mansoni Peroxiredoxins. hit rate 3% among 360,000. Potency, µM (series often up to 114 µM), hits mostly inhibitors. purified TGR, DTNB reduction, TNB absorbance 405 nm; note: nearly all actives have a fitted effect of over 60% in size
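First, TGR (20 nM dispensed) and NADPH were mixed with compound. Second, a 15 min room-temperature incubation followed. Third, further NADPH and then DTNB were added to start the reaction. Finally, TNB absorbance was monitored kinetically.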
FBPA Giardia inh = qHTS Assay for Inhibitors of Fructose-1,6-bisphosphate Aldolase from Giardia Lamblia; purified Giardia FBPA; AID 2451, 2010; hit rate 0.71% among 290,000; A8B2U2; Potency, µM (top dose mostly 59.6 µM), actives largely listed as inhibitors; note: nearly all actives have a fitted effect of over 55% in size
Target sequence (A8B2U2 whole entry, looked up): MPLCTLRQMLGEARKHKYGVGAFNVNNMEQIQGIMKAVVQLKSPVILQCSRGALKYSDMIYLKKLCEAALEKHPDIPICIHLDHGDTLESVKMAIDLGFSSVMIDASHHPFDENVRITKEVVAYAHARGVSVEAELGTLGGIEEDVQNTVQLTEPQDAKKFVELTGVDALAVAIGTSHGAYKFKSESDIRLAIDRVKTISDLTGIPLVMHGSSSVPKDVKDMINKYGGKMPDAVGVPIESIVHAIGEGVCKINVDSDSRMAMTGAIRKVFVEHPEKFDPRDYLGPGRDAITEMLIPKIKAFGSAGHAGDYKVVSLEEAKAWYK
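Giardia FBPA (40 nM reagent) was preincubated 10 min at RT with compound (up to 57.5 uM final), then substrate plus GAPDH/TPI/NAD/arsenate coupling system with diaphorase/resazurin was added; resorufin fluorescence (525/598 nm) was read after 20 min.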
Large screens that a line does not name were inactive; ! = not active in a repeat. Unless noted, calls come from the whole dose curve; as a rule, active = well fitted curve in the direction sought with a large enough effect; inconclusive = small, poorly fitted or top-dose-only effect, or another doubt; inactive = no such curve, though single readings can be large; an effect the other way counts as inactive or inconclusive.

COc1cc(NC(=S)NC(=O)c2cccs2)ccc1NC(=O)C(C)C	Sm TGR block 18µM, FBPA Giardia inh inconclusive
CCc1ccccc1S(=O)(=O)Cc1ccc(C(=O)NCC2CCCO2)o1 (stereo not given)	Sm TGR block 40µM
COCCN1C(=O)NC(=O)/C(=C\c2ccc(F)cc2)C1=O	Sm TGR block inconclusive
COC(=O)c1c(NC(=O)CCc2ccc(C)o2)sc(C)c1C	Sm TGR block 39.8µM
CC(=O)Nc1ccc(S(=O)(=O)NC2CCCCCC2)cc1	none
O=C1NC(=O)N(c2ccc(F)cc2)C(=O)/C1=C/c1ccc(N2CCOCC2)cc1	none
CCCC1c2ccc(C)n2CCN1C(=O)Nc1ccccc1Cl (stereo not given)	Sm TGR block 35.5µM, FBPA Giardia inh inconclusive
CCN1CCOC(=O)C1CC(=O)Nc1ccc(Br)cc1 (stereo not given)	Sm TGR block 7.9µM (no result: AmpC no deterg, RE007 growth inh, FBPA Giardia inh)
COc1ccc2c(c1)CCc1cn3nc(C)cc3nc1-2	FBPA Giardia inh 17.7µM
CC(C)NS(=O)(=O)c1ccc(CCC(=O)NCc2ccco2)cc1	Sm TGR block 45µM
O=C(N/N=C/c1oc(O)c2ccccc12)c1ccccc1O	AmpC inh detg inconclusive
O=[N+]([O-])CC(=Nc1ccc(F)cc1)N/N=C\c1oc(O)c2ccccc12	Sm TGR block 11µM, FBPA Giardia inh inconclusive (no result: RE007 growth inh)
Cc1ccc(CN(Cc2cc3cc4c(cc3[nH]c2=O)OCCO4)Cc2nnnn2Cc2ccco2)cc1	Sm TGR block 11µM, FBPA Giardia inh inconclusive
CNCCc1ccccn1	none
CCOC(=O)C1=C(O)/C(=C/c2cccc(OC)c2O)N=C1C	none (no result: Sm TGR block)
COc1ccc(S(=O)(=O)CCC(=O)NCCc2cccc(C)c2)cc1	AmpC inh detg inconclusive
Clc1cccc(C2CCN(Cc3nc(COc4ccccc4)no3)C2)c1 (stereo not given)	RE007 growth inh inconclusive, Sm TGR block 35µM
Cn1c(Cc2ccc3c(c2)OCO3)nnc1SCC(=O)N1CCc2ccccc2C1	Sm TGR block 45µM
CCOc1ccccc1CN1CCN(Cc2ccc3cccc(OC)c3n2)CC1CCO (stereo not given)	Sm TGR block 25µM
CCCCNC(=S)Nc1cc(S(=O)(=O)N2CCCCC2)ccc1C	Sm TGR block 2µM
Cc1ccc(C(C(=O)NCC2CCCO2)N(Cc2ccccc2F)C(=O)Cn2nnc(-c3cccs3)n2)cc1 (stereo not given)	AmpC inh detg inconclusive
Nc1ncc2c(n1)CCN(c1ccc([N+](=O)[O-])cc1)C2	none
O=C(Nc1ccc(C(F)(F)F)cc1)c1ccccc1	none (no result: FBPA Giardia inh)
CC(C)Cn1c(C(C)NC(=O)Cc2ccccc2)nc2ccccc21 (stereo not given)	AmpC no deterg 1.6µM, AmpC inh detg inconclusive
O=C(N/N=C/c1ccc(N2CCCCC2)o1)c1ccccc1	Sm TGR block 7.9µM
Cc1ccc(C2CC(=O)N3CN(c4ccc(Br)cc4)CSC3=C2C#N)o1 (stereo not given)	Sm TGR block 28.2µM, FBPA Giardia inh inconclusive
CC(=O)Nc1ccc(C(=O)CCl)cc1	Sm TGR block 12.6µM (no result: FBPA Giardia inh)
COc1ccccc1S(=O)(=O)Cc1ccc(C(=O)NC2CCCCC2)o1	Sm TGR block 40µM
CCCCn1c(C(C)NC(=O)CC)nc2ccccc21 (stereo not given)	AmpC inh detg inconclusive
CCc1ccc(-c2nc(C(N)=O)c3[nH]c(=O)n(-c4ccccc4OC)c3n2)cc1	AmpC inh detg inconclusive
CCOC(=O)N1CCN(c2c(F)cc3[nH]c(=S)[nH]c3c2Br)CC1	AmpC no deterg 28µM
O=C(O)c1nc2nc(Cl)c(Cl)nc2[nH]1	FBPA Giardia inh inconclusive (no result: RE007 growth inh)
Cc1ccc2c(C(=O)CSc3ccccc3)c(C)[nH]c2c1	none
Nc1c(S(=O)(=O)c2ccccc2)c2nc3ccccc3nc2n1Cc1ccco1	Sm TGR block 18µM
CC(=O)NCCC(=O)NCc1ccc(F)cc1	none
COc1cc(OC)c(OC)cc1CN1CCc2nc(N3CCN(c4ncccn4)CC3)ncc2C1	Sm TGR block 22.4µM (no result: AmpC no deterg, RE007 growth inh, FBPA Giardia inh)
COC(=O)C(C)Sc1nnc(SC(C)C(=O)OC)s1 (stereo not given)	none
Cc1ccc(-c2nn(-c3ccc(F)cc3)cc2C(=O)NCC2CCCO2)cc1 (stereo not given)	Sm TGR block 50µM (no result: FBPA Giardia inh)
COc1ccc(C(c2c(NC(=O)c3ccco3)sc(C)c2C)N2CCOCC2)cc1 (stereo not given)	none (no result: FBPA Giardia inh)
Cc1cc(C)cc(OCC(=O)N/N=C/c2ccco2)c1	none
CCN(CC)C(=O)Oc1ccc2c(c1)O/C(=C\c1ccco1)C2=O	none
COc1ccccc1CCC(=O)Nc1ccc(S(=O)(=O)Nc2nccs2)cc1	none (no result: FBPA Giardia inh)
CCOC(=O)c1cc2sccc2n1CC(=O)N1CCCc2ccccc21	AmpC inh detg inconclusive
COc1ccccc1Nc1nnc(SCC(=O)N2CC(=O)Nc3ccccc32)s1	AmpC inh detg inconclusive
O=C1CC(N2CCCN(C3CC(=O)N(c4ccc(F)cc4)C3=O)CC2)C(=O)N1c1ccc(F)cc1 (stereo not given)	RE007 growth inh 4.5µM, Sm TGR block 20µM
O=Nc1c(-c2ccccc2)cc2ccccn12	RE007 growth inh 13µM
COc1ccc(S(=O)(=O)N2CCC(C(=O)NCC(c3cccs3)N(C)C)CC2)cc1 (stereo not given)	none
O=C1CC(N2CCN(c3ccc(S(=O)(=O)N4CCCC4)cc3)CC2)C(=O)N1c1ccc(F)cc1 (stereo not given)	Sm TGR block inconclusive
Cc1ccc(CSCc2ccc(C(=O)NCCc3ccc(Cl)cc3)o2)cc1	none (no result: AmpC no deterg, RE007 growth inh, FBPA Giardia inh)
Nc1c(C(=O)NCc2ccco2)nnn1Cc1ccccc1	none (no result: AmpC no deterg)
COc1ccc(OC)c(NC(=S)NN2CCOCC2)c1	none
Cc1ccc(NC(=O)/C(C#N)=N/Nc2ccc(C(=O)O)cc2)c(C)c1	none
O=C(N[C@@H](Cc1ccccc1)C(=O)N1CCC2(CC1)NCCc1[nH]cnc12)c1cccc(Br)c1	none (no result: FBPA Giardia inh)
CCC(C)(C)n1nnnc1C(c1cc(OC)ccc1OC)N1CCN(Cc2ccccc2)CC1 (stereo not given)	Sm TGR block 32µM
O=C(COC(=O)c1ncc(Cl)c(Cl)c1Cl)Nc1ccc(Cl)cn1	Sm TGR block 40µM (no result: FBPA Giardia inh)
CSc1nc(C)c(Oc2ccccc2)c(=O)n1C	none

Assay outcomes deposited in PubChem by National Center for Advancing Translational Sciences (NCATS).
